From PubChem BioAssay (NCATS)
Records with an inconclusive call do not appear. Values without a mark were called inactive. Activity calls are given as the source filed them. Calls follow the shape of the dose curve; as a rule, active = well fitted cell-killing curve with a large enough effect; inconclusive = small, poorly fitted or top-dose-only effect, or effect the other way; inactive = flat fitted curve, though single readings scatter.

Assays:
Assay in all cases: Primary qHTS to identify gynecologic anti-cancer compounds using libraries of approved drugs and bioactive compounds (AID 1345084); also: nearly all actives have a fitted effect of over 55% in size
CASKI = details: Gynecologic cancer cell panel viability, ATPlite luminescence, 48 h; series mostly up to 57.5 µM
Procedure, shortened: (§1)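 Luminescence from the ATPlite ATP-monitoring reagent indicates viable cell number; lower signal means cytotoxicity. Cells received compound 16 h after seeding and were exposed for 48 h across five concentrations.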

Es-2 = details: Gynecologic cancer cell panel viability, ATPlite luminescence, 48 h; series mostly up to 57.5 µM
Procedure, shortened: as §1

HeLa = details: Gynecologic cancer cell panel viability, ATPlite luminescence, 48 h; series mostly up to 57.5 µM
Procedure, shortened: as §1

Hek293T = details: Gynecologic cancer cell panel viability, ATPlite luminescence, 48 h, control line for the selectivity index; series mostly up to 57.5 µM
Procedure, shortened: as §1

CAOV3 = details: Gynecologic cancer cell panel viability, ATPlite luminescence, 48 h; series mostly up to 57.5 µM
Procedure, shortened: as §1
% is scaled to controls: 0 for no effect and ±100 for the full control effect; potency is read from the fitted curve at half-maximal effect.

Compound: CNS(=O)(=O)c1ccccc1Nc1nc(Nc2ccc(N3CCN(C)CC3)cc2OC)ncc1Cl
- Potency (CASKI): 7.08 µM (active)
- Potency (Es-2): 12.6 µM (active)
- Potency (HeLa): 2 µM (active)
- Potency (Hek293T): 12.6 µM (active)

Compound: Cn1cncc1C(N)(c1ccc(Cl)cc1)c1ccc2c(c1)c(-c1cccc(Cl)c1)cc(=O)n2C (stereo not drawn)
- Potency (CASKI): inactive
- Potency (HeLa): inactive

Compound: CO[C@H]1/C=C/[C@@](C)(O)/C=C/C(=O)O[C@H](C)[C@@H](C)CC/C=C/1C
- Potency (CASKI): 11.2 µM (active)

Compound: CS(=O)(=O)N(CC(=O)NCC1CC1)c1cc(C(F)(F)F)ccc1Cl
- Potency (CAOV3): inactive
- Potency (Es-2): inactive
- Potency (HeLa): inactive
- Potency (Hek293T): inactive

Compound: Nc1ccc(-c2cccc3c(=O)cc(N4CCOCC4)oc23)cc1
- Potency (CASKI): 12.6 µM (active)

Compound: COc1cc2ncnc(N3CCC(Oc4cnc5ccccc5n4)C3)c2cc1OC (stereo not drawn)
- Potency (CASKI): 7.08 µM (active)
- Potency (Es-2): 3.98 µM (active)
- Potency (HeLa): 1.78 µM (active)
- Potency (Hek293T): 3.55 µM (active)

Compound: COc1cc2c(cc1O)CC[C@H]1[C@@H]2CC[C@]2(C)[C@H](O)CC[C@@H]12
- Potency (CAOV3): inactive
- Potency (Es-2): 3.98 µM (active)
- Potency (HeLa): 3.16 µM (active)

Compound: CN(C)c1nc(NC2CCC(NCCc3ccc(Br)cc3OC(F)(F)F)CC2)nc2ccccc12 (stereo not drawn)
- Potency (CAOV3): 3.98 µM (active)
- Potency (Hek293T): 25.1 µM (active)

Compound: CC(C)c1nc(-c2ccc(NC(=O)Nc3cccc(C(F)(F)F)c3)c3ccccc23)c2c(N)nccn12
- Potency (CAOV3): 22.4 µM (active)
- Potency (Es-2): 12.6 µM (active)
- Potency (HeLa): 31.6 µM (active)
- Potency (Hek293T): 15.8 µM (active)

Compound: Cc1ccc(NC(=O)Nc2cc(C(F)(F)F)ccc2F)cc1Nc1ccc2c(c1)NC(=O)/C2=C\c1ccc[nH]1
- Potency (CASKI): inactive
- Potency (Es-2): inactive
- Potency (HeLa): inactive
- Potency (Hek293T): inactive

Compound: CC(Nc1ncnc2nc[nH]c12)c1cc2cccc(Cl)c2c(=O)n1-c1ccccc1 (stereo not drawn)
- Potency (CAOV3): inactive
- Potency (Es-2): inactive
- Potency (HeLa): inactive

Compound: Cc1cc(OCc2nnc(SC3CCCC3)n2-c2cccnc2)ccc1-c1ccc(S(C)(=O)=O)cc1
- Potency (CAOV3): 31.6 µM (active)
- Potency (HeLa): 31.6 µM (active)

Compound: CC1(C)C2CC(OC3OC(COC4OCC(O)(CO)C4O)C(O)C(O)C3O)C1(C)CC2O (stereo not drawn)
- Potency (CASKI): inactive

Compound: CC(C)[C@@](C)(O)[C@@H]1CN(c2nc(-c3[nH]nc4ncccc34)c(F)cc2Cl)CCN1
- Potency (CASKI): inactive
- Potency (Es-2): inactive
- Potency (HeLa): inactive
- Potency (Hek293T): inactive

Compound: CN1CCN(Cc2ccc(-c3cnc4[nH]cc(-c5ccc6[nH]ccc6c5)c4c3)cc2)CC1
- Potency (CAOV3): 22.4 µM (active)
- Potency (Es-2): 22.4 µM (active)
- Potency (HeLa): 31.6 µM (active)

Compound: c1cc(Nc2cc(C3CC3)[nH]n2)nc(Nc2ccc3nc[nH]c3c2)n1
- Potency (CASKI): 1.78 µM (active)
- Potency (Es-2): 12.6 µM (active)

Compound: C[C@@H]1C[C@H]2O[C@@H]2/C=C\C=C\C(=O)Cc2c(Cl)c(O)cc(O)c2C(=O)O1
- activity change, negative = cytotoxicity (CASKI): -0.527% [at 11.6 µM]

Compound: Cc1cc(O)c(-c2ccc([C@@H](C)CN(C)C)cc2)c2c1[nH]c(=O)c1sccc12
- Potency (CASKI): 0.251 µM (active)
- Potency (Es-2): 0.282 µM (active)
- Potency (HeLa): 0.447 µM (active)
- Potency (Hek293T): 0.158 µM (active)

Compound: CC1(C)CC(=O)C2=C(C1)NC(=S)NC2c1cccc(O)c1 (stereo not drawn)
- Potency (CAOV3): 3.55 µM (active)
- Potency (HeLa): 7.94 µM (active)

Compound: CN(C)C/C=C/C(=O)Nc1cccc(C(=O)Nc2cccc(Nc3ncc(Cl)c(-c4c[nH]c5ccccc45)n3)c2)c1
- Potency (CASKI): 1.58 µM (active)
- Potency (Es-2): 8.91 µM (active)
- Potency (HeLa): 2 µM (active)

Compound: C#CCN(Cc1cc2c(=O)[nH]c(C)nc2cc1Br)c1ccc(C(=O)NCc2cccnc2)cc1
- Potency (CASKI): 0.447 µM (active)

Compound: COc1ccc(CC2C(=O)NC(C)C(=O)N(C)C3Cc4ccc(cc4)Oc4cc(ccc4OC4OC(CO)C(O)C(O)C4O)CC(C(=O)NC(C)C(=O)NC(C)C(=O)N2C)N(C)C3=O)cc1 (stereo not drawn)
- Potency (CASKI): 0.631 µM (active)
- Potency (Es-2): 0.398 µM (active)
- Potency (HeLa): 2 µM (active)
- Potency (Hek293T): 0.158 µM (active)

Compound: CC[C@]12C=CCN3CC[C@@]4(c5cc([C@@]6(C(=O)OC)C[C@H]7C[C@@H](C(C)(F)F)CN(Cc8c6[nH]c6ccccc86)C7)c(OC)cc5N(C)[C@H]4[C@@](O)(C(=O)OC)[C@@H]1OC(C)=O)[C@@H]32
- Potency (CAOV3): inactive
- Potency (Es-2): 1 µM (active)
- Potency (HeLa): 0.631 µM (active)

Compound: NCCCNc1ccc(Nc2nccc(Nc3cc(C4CC4)[nH]n3)n2)cc1
- Potency (CASKI): 3.98 µM (active)
- Potency (Es-2): 2.24 µM (active)
- Potency (HeLa): 4.47 µM (active)
- Potency (Hek293T): 1.41 µM (active)

Compound: COc1cc2c(cc1OC)-c1[nH]nc(Nc3cccc(F)c3)c1C2
- Potency (CASKI): 0.891 µM (active)
- Potency (Es-2): 1.41 µM (active)
- Potency (HeLa): 0.562 µM (active)

Compound: COc1ncc(Nc2ncc([C@H](C)N3CCN(S(C)(=O)=O)CC3)cc2-c2nc(C)nc(N)n2)cc1F
- Potency (CASKI): 1 µM (active)
- Potency (Es-2): inactive
- Potency (Hek293T): 0.794 µM (active)

Compound: CC(=O)SCC(=O)c1ccc(NS(=O)(=O)c2ccc(OCCCN(C)C)cc2)nc1
- Potency (CAOV3): inactive
- Potency (Es-2): 14.1 µM (active)
- Potency (HeLa): 10 µM (active)

Compound: CC[C@]1(O)CC2CN(CCc3c([nH]c4ccccc34)[C@@](C(=O)OC)(c3cc4c(cc3OC)N(C)[C@H]3[C@@](O)(C(=O)OC)[C@H](OC(C)=O)[C@]5(CC)C=CCN6CC[C@]43[C@@H]65)C2)C1 (stereo partly drawn)
- Potency (CASKI): 1.12 µM (active)
- Potency (Es-2): 0.794 µM (active)
- Potency (HeLa): 0.708 µM (active)

Compound: O=C(Nc1nc2ccccc2n1CCc1ccccc1)c1ccccc1
- Potency (CASKI): inactive
- Potency (HeLa): inactive

Compound: CNC(=O)c1ccccc1Nc1nc(Nc2ccc(N3CCNCC3)cc2)ncc1Cl
- Potency (CASKI): 0.355 µM (active)
- Potency (Es-2): 2.24 µM (active)
- Potency (HeLa): 0.0398 µM (active)
- Potency (Hek293T): 0.631 µM (active)

Compound: CO[C@H]1/C=C/C=C/C=C/C[C@H](OC(=O)[C@@H](C)NC(=O)C2CCCCC2)[C@H](C)[C@@H](O)/C(C)=C/CCc2cc(O)cc(c2)NC(=O)C1
- Potency (CAOV3): inactive
- Potency (Es-2): 1.78 µM (active)
- Potency (HeLa): 3.55 µM (active)
- Potency (Hek293T): 0.708 µM (active)

Compound: C=C(C)C(=O)O[C@H]1CC2=CC(C/C(C)=C\[C@H]3OC(=O)C(=C)[C@H]13)OC2=O (stereo partly drawn)
- Potency (CASKI): inactive
- Potency (HeLa): inactive

Compound: CC(=O)N1CCN(C(=O)Cc2ccc(Nc3ncc(F)c(Nc4ccc(C(=O)Nc5ccccc5Cl)cc4)n3)cc2)CC1
- Potency (CAOV3): 31.6 µM (active)
- Potency (HeLa): 7.94 µM (active)

Compound: O=C(O)[C@@H]1C[C@H]2C[C@@H](CCc3nn[nH]n3)CC[C@H]2CN1
- Potency (CASKI): inactive
- Potency (Es-2): inactive
- Potency (HeLa): inactive
- Potency (Hek293T): inactive

Compound: CNC(=O)c1ccccc1Nc1nc(Nc2ccc3c(c2OC)CCC[C@@H](N2CCN(CCO)CC2)C3)ncc1Cl
- Potency (CASKI): 12.6 µM (active)

Compound: COC(=O)N1CCC(n2ncc3c(N4CCOCC4)nc(-c4ccc(NC(=O)Nc5ccc(CO)cc5)cc4)nc32)CC1
- Potency (CASKI): 1.12 µM (active)
- Potency (Es-2): 1 µM (active)
- Potency (HeLa): 2.51 µM (active)
- Potency (Hek293T): 0.282 µM (active)

Compound: Cc1cc(Nc2ncc3cc(-c4c(Cl)cccc4Cl)c(=O)n(C)c3n2)ccc1F
- Potency (CAOV3): 3.16 µM (active)
- Potency (Es-2): 7.94 µM (active)
- Potency (HeLa): 3.55 µM (active)

Compound: COc1cccc(Nc2ncnn3ccc(CN4CC[C@@H](N)[C@H](O)C4)c23)c1
- Potency (CASKI): inactive
- Potency (Es-2): inactive
- Potency (HeLa): inactive

Compound: CS(=O)(=O)N1CCC(NC(=O)c2[nH]ncc2NC(=O)c2c(Cl)cccc2Cl)CC1
- Potency (CASKI): 7.94 µM (active)
- Potency (Es-2): 4.47 µM (active)
- Potency (HeLa): 10 µM (active)
- Potency (Hek293T): 5.01 µM (active)

Compound: C=C(C)C(=O)OC1CC2(C)OC(=CC2=O)C(=C)CC2OC(=O)C(COC)C12 (stereo not drawn)
- Potency (CAOV3): inactive
- Potency (HeLa): inactive
